Assay outcomes: PubChem BioAssay, National Center for Advancing Translational Sciences (NCATS)
This is a sample that favours compounds with a hit; in the whole collection about 19% have one here.
Gal4-VP16 FLuc: counter-screen for ROR gamma inhibitors: Gal4-VP16 reporter; Potency, µM (series often up to 53.6 µM), without a hit: top-dose activity, negative = inhibition, usual class: inhibitors; Drosophila S2 Gal4-VP16 UAS-luciferase, luminescence, 20 h; 3.5% of 310,000 active; AID 2546;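 further: Gal4-VP16 expression switched on by copper sulfate through the metallothionein promoter; nearly all actives have a fitted effect of over 50% in size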
RORg inh: inhibitors of mouse ROR gamma transcriptional activity | Drosophila S2 Gal4-RORgamma UAS-luciferase reporter, 20 h | Potency, µM (top dose mostly 53.6 µM), for the others: at the top dose activity change, negative = inhibition, hits mostly inhibitors | 5.4% of 310,000 active | AID 2551; further: nearly all actives have a fitted effect of over 60% in size
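A Gal4/UAS one-hybrid system in insect cells: metallothionein-promoter Gal4–ROR gamma fusion plus Photinus luciferase reporter. Copper sulfate 700 uM final, 20 hr ambient incubation, luminescent detection after 10 min with reagent.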
DT40 TDP1 CPT: DT40-hTDP1 cell growth loss with CPT. 12% of 420,000 active. chicken DT40 Tdp1-/-;hTDP1 cells + 20 nM CPT, ATP luminescence, 48 h. Potency, µM (top dose mostly 46.2 µM), inactives show at the highest dose activity change, negative = growth inhibition, actives largely listed as inhibitors; further: nearly all actives have a fitted effect of over 55% in size
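Chicken DT40 Tdp1-/- cells complemented with human TDP1, 400 cells/well, exposed to compounds plus 20 nM camptothecin for at least 48 h at 37 C; viability read as ATP content by CellTiter-Glo luminescence.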
DT40 TDP1 no CPT: qHTS for Inhibitors of human tyrosyl-DNA phosphodiesterase 1 (TDP1): qHTS in cells in absence of CPT. 15% of 420,000 active. Potency, µM (highest dose often 46.2 µM), inactives show top-dose activity change, negative = growth inhibition, usual class: inhibitors. DT40 Tdp1-/- hTDP1 cells, no CPT, ATP luminescence, 48 h; further: nearly all actives have a fitted effect of over 55% in size
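Growth kinetics read by CellTiter-Glo luminescence after ≥48 hr at 37 °C. Cells: DT40 Tdp1-/- stably carrying human TDP1, 400 per well, compound exposure in the absence of CPT (DMSO vehicle).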
TDP1 block: TDP1 (human) enzyme inhibition; Q9NUW8; recombinant TDP1, AlphaScreen DNA substrate cleavage; Potency, µM (doses to about 130 µM), inactives show at the highest dose activity change, negative = inhibition, actives largely listed as inhibitors; 0.28% of 350,000 active; AID 485290; further: nearly all actives have a fitted effect of over 40% in size
Target sequence (Q9NUW8 whole entry, looked up): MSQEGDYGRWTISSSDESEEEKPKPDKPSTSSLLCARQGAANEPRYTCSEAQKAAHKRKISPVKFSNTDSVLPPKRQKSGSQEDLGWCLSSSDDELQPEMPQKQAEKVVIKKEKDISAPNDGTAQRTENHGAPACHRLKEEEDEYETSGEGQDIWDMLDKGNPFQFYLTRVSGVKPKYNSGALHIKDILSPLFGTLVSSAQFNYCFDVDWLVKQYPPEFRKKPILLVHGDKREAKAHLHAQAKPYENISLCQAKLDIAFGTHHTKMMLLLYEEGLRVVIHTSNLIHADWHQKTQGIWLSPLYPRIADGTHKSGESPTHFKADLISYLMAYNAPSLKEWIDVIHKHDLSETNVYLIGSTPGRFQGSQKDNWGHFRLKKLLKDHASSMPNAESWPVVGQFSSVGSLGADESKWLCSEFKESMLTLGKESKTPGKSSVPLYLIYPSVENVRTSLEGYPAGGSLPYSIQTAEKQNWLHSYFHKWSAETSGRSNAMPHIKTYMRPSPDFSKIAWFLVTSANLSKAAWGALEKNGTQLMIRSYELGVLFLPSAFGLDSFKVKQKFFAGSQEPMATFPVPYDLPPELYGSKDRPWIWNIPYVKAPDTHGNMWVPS
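Compounds were preincubated with Tdp1 (1 nM final) for 15 min at room temperature before substrate (15 nM final) started a 5 min reaction; beads (10 ug/ml final) were then added for 10 min before AlphaScreen detection.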
An asterisk follows results filed as active; ? = inconclusive; · = no result shown; [ ] = remark or other dose. The call rests on the fitted dose curve; in most records, active means well fitted curve in the direction sought with a large enough effect; inconclusive means small, poorly fitted or top-dose-only effect, or another doubt; inactive means no such curve, though single readings can be large; an effect the other way counts as inactive or inconclusive. On the % scale 0 is the no-effect control and ±100 the full control effect; potency means the concentration at half of the fitted maximal effect.

SMILES | Gal4-VP16 FLuc | RORg inh | DT40 TDP1 CPT | DT40 TDP1 no CPT | TDP1 block
CCOC(=O)[C@]12CCC=C1N(Cc1ccc(Cl)cc1Cl)C(=O)[C@H](CC(=O)NCc1ccc(C)o1)C2 | · | · | ? | 18µM* | ·
COC(=O)[C@@]12C[C@@H](CC(=O)NCc3cccc(C(F)(F)F)c3)C(=O)N(Cc3cccc4ccccc34)C1=CCC(C)(C)C2 | · | · | 16µM* | 16µM* | ·
CCOC(=O)c1c(C)[nH]c(C(=O)OCC(=O)Nc2sccc2C(N)=O)c1C | · | · | 1.6µM* | 2.1µM* | ·
FC(F)(F)c1ccc(CSc2nccn2-c2ccccc2)cc1 | -9% | ? | ? | ? | 5%
COc1ccc(NS(=O)(=O)c2cc(NC(=O)/C=C/c3cc(OC)ccc3OC)ccc2N2CCCCC2)cc1 | -3% | 8% | 10% | 5% | -6%
C[C@H](NC(=O)c1cc2cc(Cl)ccc2n1C)C(=O)N[C@@H](C(=O)O)c1ccccc1 | -4% | 26% | -3% | 20% | ·
COc1ccc(NC(=S)N(CCCN2CCCC2)Cc2cccn2Cc2ccc(Cl)cc2)cc1Cl | -4% | ? | 15µM* | 21µM* | 7%
C=CCN(CC=C)C(=O)C1CCC(C(=O)N(CC=C)CC=C)CC1 (stereo not given) | -9%[0.365 µM] | ? | 2% | -26% | 0%
Cc1ccc(/C=C2\SC(=O)N(CCC(=O)N3CCN(C)CC3)C2=O)cc1 | -6% | 35% | 18µM* | 23µM* | 2%
Cc1ccc(CNC(=O)Cn2cc(C(=O)c3ccc(Cl)cc3)c(=O)c3ccc(C)nc32)cc1 | · | · | 16µM* | 16µM* | 2%
CCC/C(O)=C1\C(=O)CC(c2ccccc2)CC1=NCCc1c(C)[nH]c2ccccc12 (stereo not given) | -10% | ? | ? | ? | -4%
Cc1cc(OCCCCn2ccnc2)cc(C)c1Cl | -24% | 13µM* | 18µM* | 21µM* | 10%
CC(=O)c1c(C)oc2ccc(N(C(C)=O)S(=O)(=O)c3ccc(Cl)c([N+](=O)[O-])c3)cc12 | ? | ? | ? | ? | 7%
Cc1cc(CN2CCCC(N3CCc4ccccc4C3)C2)cc(C)c1O (stereo not given) | -15% | -16% | 13µM* | ? | ·
Cc1cccc(-n2ccc(=O)c(C(=O)O)n2)c1 | -15% | -14% | 22% | -1% | ·
COc1ccccc1Cc1c(-c2ccccc2)nc2ccc(Br)cn12 | · | · | 15µM* | 13µM* | ·
COc1cc(/C=C/C(=O)OCC(=O)NC(=O)NC2CCCCC2C)ccc1OC(F)F (stereo not given) | · | · | -22% | -6% | 2%
COc1cccc(CNc2ccc(N3CCC(C)CC3)cc2)c1OC | -4% | -25% | 23µM* | 16µM* | 18%[56.1 µM]
Cc1nnc2n(c1=O)C(CS(=O)(=O)c1ccccc1)CS2 (stereo not given) | 0% | ? | 2% | -12% | 1%
COc1ccc(Cl)cc1N1C(=O)CN(Cc2cc(OC)c(OC)c(OC)c2)C1=S | 0% | -13% | 15µM* | 8.2µM* | ·
Cc1ccc(C(=O)CSc2nnc(COc3cccc4cccnc34)o2)cc1 | ? | ? | 10µM* | 23µM* | 7%
COc1ccc(O)c(/C=N/NC(=O)c2ccc(OCc3cccc(Br)c3)cc2)c1 | 4.5µM* | 5µM* | 4.6µM* | 5.8µM* | -14%
CC(=O)Oc1ccc(C(=O)Nc2ccc(C3(C#N)CCCC3)cc2)cc1 | 0.4µM* | 0.35µM* | 16µM* | 16µM* | ·
CCn1c(CNc2ccc(C(=O)O)cc2)nc2ccccc21 | -1% | 10µM* | ? | ? | 2%
CC(=O)c1ccc(S(=O)(=O)N(Cc2cc3cc4c(cc3[nH]c2=O)OCCO4)CC2CCCO2)cc1 (stereo not given) | 3% | -28% | -29% | 11µM* | 3%
SMILES | Gal4-VP16 FLuc | RORg inh | DT40 TDP1 CPT | DT40 TDP1 no CPT | TDP1 block
O=C(NNS(=O)(=O)c1ccc2ccccc2c1)c1cc(-c2ccccn2)nc2ccccc12 | 7.9µM* | 8% | 16% | 0% | 8%
CC1CN(C(=S)NC(=O)c2ccc([N+](=O)[O-])cc2)CC(C)O1 (stereo not given) | 1.3µM* | 0.45µM* | 6% | 1% | 3%
COc1ccc(OCC(O)CN2CCCCC2)cc1 (stereo not given) | 1% | -17% | -1% | 4% | 5%
CC[C@H](C)[C@@H](C(=O)NCCCCCCCCCCC(=O)N1CCN(C(=O)OC(C)(C)C)CC1)n1cc(CCCCCNC(=O)OC(C)(C)C)nn1 | · | · | 4.6µM* | 5.8µM* | 3%
CC(C)C1C(=O)N(Cc2cn(CCC3OCCCO3)nn2)CCS(=O)(=O)N1Cc1ccc(-c2cccc(CO)c2)cc1 (stereo not given) | · | · | -24% | ? | ·
COC(=O)N1CCC2(CC1)CCN(c1cccc(-c3ccccc3)c1)CC2 | -15% | ? | ? | ? | ·
NC(=O)c1ccc(NC(=O)COc2cccc3c2CCNC3=O)cc1 | · | · | -1% | -21% | ·
CCC(CC)C(=O)Nc1cc(OC)c(OC)cc1C(=O)O | 3% | 3% | 16µM* | 18µM* | 2%
O=C(NNC(=O)c1ccc(NC(=O)c2ccccc2)cc1)c1ccccc1 | -7% | -15% | -23% | ? | 3%
COc1ccc(-c2nnc(C3CCN(S(=O)(=O)c4ccc(C)c(C)c4)CC3)o2)cc1 | · | · | ? | 26µM* | 1%
Cc1cccc(NC(=O)CN2CCN(C(=O)C(C)Oc3ccc(C#N)cc3)CC2)c1C (stereo not given) | · | · | -29% | -9% | 0%
Cn1c(=O)n(CCc2ccccc2)c(=O)c2c1nc1n2CCCN1Cc1ccccc1 | 7% | -21% | ? | 13µM* | -1%
CN1CCN(c2ccc(S(=O)(=O)N3CCCCC3)cc2NC(=O)c2ccc(C#N)cc2)CC1 | 13% | 16% | -2% | 4% | 3%
Cc1cc(C(=O)N/N=C/c2ccc([N+](=O)[O-])o2)c(C)o1 | ? | -41% | 21µM* | 18µM* | -14%
Cc1ccc(-c2csc3nc(C)n(N)c(=O)c23)o1 | 17% | ? | -5% | -23% | 6%
O=C(NC1CCCCC1)c1ccc(Cn2c(SCc3cccc(F)c3)nc3cccnc32)cc1 | · | · | 21µM* | 21µM* | 5%
O=[N+]([O-])c1ccc(SCCc2ccccn2)cc1 | 11% | 20% | -15% | -29% | ·
O=C(N/N=C/c1ccc(O)c(O)c1)C1CC1 | · | · | -18% | -7% | ·
O=C(NCCOCCNC(=O)OCc1ccccc1)OCc1ccccc1 | 0% | 20% | 6% | -22% | 2%
Cn1cnc(S(=O)(=O)N2CCC(C(=O)NCc3ccccc3Cl)CC2)c1 | · | · | 6% | -5% | 4%
